Results taken from PubChem BioAssay (NCI).
Compounds without any hit were thinned out: in the full panel of roughly 83,000, 20% have a hit.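 Results are percent growth after 48 hours of single-concentration exposure. 100 means growth as in untreated cells, lower positive values show inhibition; negative values down to -100 show cell death.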 A number with no mark means an inactive call. Active and inactive are the calls of the source. Rule for the calls: active = growth percent below 10; inactive = the rest.

Tests used:
Experiment in all cases: NCI-60 one-dose screen, 48 h (100 = growth as untreated, 0 = no growth, -100 = all killed)
Details in all cases: 10 µM unless noted
[1] = system: NCI-H23 lung
[2] = system: NCI-H226 lung
[3] = system: NCI-H322M lung
[4] = system: HOP-62 NSCLC
[5] = system: NCI-H460 lung
[6] = system: HOP-92 NSCLC
[7] = system: NCI-H522 lung
[8] = system: A549/ATCC NSCLC
[9] = system: 786-0 renal
[10] = system: COLO 205 colon
[11] = system: DU-145 prostate
[12] = system: K-562 leukemia
[13] = system: MALME-3M melanoma
[14] = system: MDA-MB-231 breast
[15] = system: RXF 393 renal
[16] = system: SF-268 CNS
[17] = system: SF-295 CNS
[18] = system: SF-539 CNS
[19] = system: UACC-257 melanoma
[20] = system: M14 melanoma

Which results are given for `C[C@@H]1C[C@H](N)C[C@H](c2ccncc2NC(=O)c2ccc(F)c(-c3c(F)cccc3F)n2)C1`?
growth [1]: 73.3%; growth [2]: 53.6%; growth [3]: 71%; growth [4]: 49.1%; growth [5]: 62.5%; growth [6]: 10.4%; growth [7]: 46.4%; growth [8]: 48.7%; growth [9]: 56.1%; growth [10]: -33.4% (active); growth [11]: 80.4%; growth [12]: 11.4%; growth [13]: -20.6% (active); growth [14]: 59.1%; growth [15]: 23.2%; growth [16]: 58.9%; growth [17]: 71.9%; growth [18]: 70.2%; growth [19]: -69.4% (active); growth [20]: -30.8% (active)

`CC(C)c1ccc(Cn2ccc3c4c(N)nc(NC5CC5)nc4ccc32)cc1` was tested. Which growth [1] did it give?
Its growth is -71.3% (active).

What about the growth [2] of the same molecule?
The growth was -73.3% (active).

What about the growth [3] of the same molecule?
The growth was -93.2% (active).

And the growth [4]?
Its growth is -74.8% (active).

And the growth [5]?
Its growth is -84.2% (active).

What about the growth [6] of the same molecule?
The growth was -88.2% (active).

What about the growth [7] of the same molecule?
The growth was -81.8% (active).

And the growth [8]?
The growth was -80.9% (active).

What about the growth [9] of the same molecule?
Its growth is -91.6% (active).

What about the growth [10] of the same molecule?
The growth was -78% (active).

And the growth [11]?
The growth was -89.5% (active).

What about the growth [12] of the same molecule?
Its growth is -69.7% (active).

What about the growth [13] of the same molecule?
Its growth is -91.6% (active).

And the growth [14]?
Its growth is -89.6% (active).

And the growth [15]?
The growth was -90.9% (active).

And the growth [16]?
Its growth is -77.6% (active).

What about the growth [17] of the same molecule?
Its growth is -82.8% (active).

And the growth [18]?
The growth was -91.5% (active).

What about the growth [19] of the same molecule?
The growth was -77.8% (active).

And the growth [20]?
The growth was -86.2% (active).

For `CCN(C)CCCOc1ccc(/C(=C(\C)Cc2cccc(OC)c2)c2ccc(OC(C)=O)cc2)cc1`, which growth [1] is on record?
Its growth is 93.9%.

And the growth [2]?
Its growth is 86.2%.

What about the growth [3] of the same molecule?
The growth was 98.5%.

What about the growth [4] of the same molecule?
Its growth is 97%.

And the growth [5]?
Its growth is 105%.

What about the growth [6] of the same molecule?
Its growth is 99.2%.

And the growth [7]?
Its growth is 94.3%.

What about the growth [8] of the same molecule?
Its growth is 104%.

What about the growth [9] of the same molecule?
Its growth is 101%.

And the growth [10]?
The growth was 107%.

And the growth [11]?
Its growth is 104%.

What about the growth [12] of the same molecule?
Its growth is 101%.

And the growth [13]?
The growth was 97.3%.

What about the growth [14] of the same molecule?
The growth was 104%.

And the growth [15]?
The growth was 106%.

And the growth [16]?
Its growth is 94.1%.

And the growth [17]?
Its growth is 99.1%.

What about the growth [18] of the same molecule?
Its growth is 101%.

And the growth [19]?
The growth was 109%.

What about the growth [20] of the same molecule?
The growth was 101%.

How did the growth [1] turn out when `NC(N)=N/N=C/c1ccccc1` was run?
The growth was 102%.

What about the growth [2] of the same molecule?
The growth was 97.8%.

And the growth [3]?
Its growth is 91.2%.

And the growth [4]?
The growth was 101%.

What about the growth [5] of the same molecule?
Its growth is 103%.

And the growth [6]?
Its growth is 95.8%.

What about the growth [7] of the same molecule?
The growth was 85.6%.

And the growth [8]?
The growth was 97.4%.

And the growth [9]?
Its growth is 103%.

And the growth [10]?
Its growth is 99.9%.

What about the growth [11] of the same molecule?
The growth was 105%.

And the growth [12]?
Its growth is 96.1%.

What about the growth [13] of the same molecule?
The growth was 102%.

What about the growth [14] of the same molecule?
Its growth is 92.9%.

And the growth [15]?
Its growth is 101%.

And the growth [16]?
The growth was 103%.

And the growth [17]?
The growth was 88.3%.

What about the growth [18] of the same molecule?
The growth was 98%.

What about the growth [19] of the same molecule?
Its growth is 93.9%.

And the growth [20]?
The growth was 103%.

Which results are given for `COc1ccccc1NC(=O)OCC12COCN1COC2`?
growth [1]: 100%; growth [2]: 99%; growth [3]: 107%; growth [4]: 104%; growth [5]: 104%; growth [6]: 105%; growth [7]: 100%; growth [8]: 92.9%; growth [9]: 103%; growth [10]: 108%; growth [11]: 112%; growth [12]: 104%; growth [13]: 103%; growth [14]: 102%; growth [15]: 108%; growth [16]: 106%; growth [17]: 103%; growth [18]: 103%; growth [19]: 89.9%; growth [20]: 104%

`COc1ccc(C(=O)c2cc(C)c(OC)c(C)c2)cc1OC(=O)CCl` was tested. Which growth [1] did it give?
The growth was 29.1%.

What about the growth [2] of the same molecule?
Its growth is 52.8%.

And the growth [3]?
Its growth is 42.7%.

And the growth [4]?
Its growth is 17.8%.

And the growth [5]?
The growth was 6.67% (active).

What about the growth [6] of the same molecule?
The growth was 96.5%.

What about the growth [7] of the same molecule?
The growth was -40.2% (active).

What about the growth [8] of the same molecule?
The growth was 14.6%.

And the growth [9]?
Its growth is 16.2%.

What about the growth [10] of the same molecule?
Its growth is 9.62% (active).

What about the growth [11] of the same molecule?
The growth was 9.37% (active).

And the growth [12]?
Its growth is 4.66% (active).

What about the growth [13] of the same molecule?
Its growth is 63.1%.

And the growth [14]?
The growth was 22.9%.

What about the growth [15] of the same molecule?
The growth was 37.7%.

What about the growth [16] of the same molecule?
Its growth is 27.6%.

What about the growth [17] of the same molecule?
Its growth is 11.8%.

What about the growth [18] of the same molecule?
The growth was -26.1% (active).

And the growth [19]?
Its growth is 56.8%.

And the growth [20]?
Its growth is 0.344% (active).

Which growth [1] does the source give for `CN(C)CCOc1nc2c3ccncc3cc(-c3cccc(Cl)c3)c2c2cnccc12` here?
The growth was 29.7%.

What about the growth [2] of the same molecule?
Its growth is 35%.

And the growth [3]?
The growth was 44.1%.

And the growth [4]?
Its growth is 43.5%.

What about the growth [5] of the same molecule?
The growth was 10.5%.

What about the growth [6] of the same molecule?
The growth was 56.2%.

And the growth [7]?
The growth was 31.9%.

And the growth [8]?
Its growth is 16.4%.

What about the growth [9] of the same molecule?
Its growth is 33.4%.

And the growth [10]?
The growth was 13.8%.

What about the growth [11] of the same molecule?
The growth was 30.7%.

And the growth [12]?
Its growth is -34.7% (active).

What about the growth [13] of the same molecule?
The growth was 40.1%.

And the growth [14]?
The growth was 24%.

And the growth [15]?
The growth was 1.01% (active).

What about the growth [16] of the same molecule?
Its growth is 35.1%.

And the growth [17]?
The growth was 31.6%.

What about the growth [18] of the same molecule?
Its growth is 32%.

And the growth [19]?
Its growth is 47.3%.

And the growth [20]?
The growth was 26%.

Which growth [1] does the source give for `COc1cc2c(cc1C)NC(=O)/C2=C\c1c[nH]c2ccccc12` here?
The growth was 79.9%.

What about the growth [2] of the same molecule?
Its growth is 84%.

And the growth [3]?
The growth was 65.8%.

What about the growth [4] of the same molecule?
Its growth is 75.2%.

And the growth [5]?
The growth was 40.6%.

What about the growth [6] of the same molecule?
Its growth is 50.1%.

And the growth [7]?
Its growth is 54.7%.

And the growth [8]?
Its growth is 52.5%.

What about the growth [9] of the same molecule?
Its growth is 65.4%.

What about the growth [10] of the same molecule?
The growth was 91.1%.

What about the growth [11] of the same molecule?
The growth was 78.6%.

What about the growth [12] of the same molecule?
The growth was 40.6%.

What about the growth [13] of the same molecule?
Its growth is 75.9%.

And the growth [14]?
The growth was 60.8%.

What about the growth [15] of the same molecule?
The growth was 47%.

And the growth [16]?
Its growth is 81.6%.

And the growth [17]?
The growth was 26.4%.

What about the growth [18] of the same molecule?
The growth was 69.7%.

What about the growth [19] of the same molecule?
Its growth is 90%.

What about the growth [20] of the same molecule?
The growth was 80.9%.
